Some test systems named below: NCI-H23 lung; NCI-H226 lung; NCI-H322M lung; HOP-62 NSCLC; NCI-H460 lung; HOP-92 NSCLC; NCI-H522 lung; A549/ATCC NSCLC; 786-0 renal; COLO 205 colon; DU-145 prostate; K-562 leukemia; MALME-3M melanoma; MDA-MB-231 breast; RXF 393 renal; SF-268 CNS; SF-295 CNS; SF-539 CNS; UACC-257 melanoma; M14 melanoma.
Holding throughout (test): NCI-60 one-dose screen, 48 h (100 = growth as untreated, 0 = no growth, -100 = all killed)
Holding throughout (conditions): 10 µM unless noted

Compounds without any hit were thinned out: in the full panel of roughly 83,000, 20% have a hit.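 How to read the values: 0–100, growth inhibition (40 = 60% inhibited); 0, no net growth; -100 to 0, cell death (-40 = 40% of starting cells died; -100 = all dead).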 Values without a mark were called inactive. The source made the active and inactive calls. How the source made its calls: active means growth percent below 10; inactive means the rest.

We go through 7 molecules from PubChem BioAssay (NCI).

`O=C1NC(=O)C(Cn2cnc3ccccc32)N1` (stereo not given): the growth in the assay on NCI-H23 lung is 98.4%; with NCI-H226 lung, 103%; with NCI-H322M lung, 99%; in the assay on HOP-62 NSCLC, 102%; in the assay on NCI-H460 lung it was 101%; in the assay with HOP-92 NSCLC, 97.4%. For the same molecule, the growth was 95.9% with NCI-H522 lung; 97.8% in the assay with A549/ATCC NSCLC; 99.2% in the assay on 786-0 renal; 107% in the assay on COLO 205 colon; 110% in the assay with DU-145 prostate; 106% in the assay on K-562 leukemia. Moreover, the growth is 103% with MALME-3M melanoma; 103% in the assay with MDA-MB-231 breast; 114% in the assay with RXF 393 renal; 100% with SF-268 CNS; 104% in the assay with SF-295 CNS; 96.4% with SF-539 CNS. Further, the growth was 101% in the assay on UACC-257 melanoma and 103% in the assay with M14 melanoma.
For `CCOC(=O)CC1C(COC(=O)NC)OC(n2cnc3c(NC(=O)Nc4ccccc4)ncnc32)C1O[Si](C)(C)C(C)(C)C` (stereo not given), the growth with NCI-H23 lung was 81%; in the assay with NCI-H226 lung, 55.5%; in the assay on NCI-H322M lung it was 91.1%; in the assay with HOP-62 NSCLC, 77.4%; in the assay with NCI-H460 lung, 13.2%; with HOP-92 NSCLC it was 62.1%. Further, the growth in the assay on NCI-H522 lung is 45.3%; with A549/ATCC NSCLC, 51.3%; in the assay on 786-0 renal, 72.5%; in the assay on COLO 205 colon it was 67.4%; in the assay with DU-145 prostate it was 58.7%; with K-562 leukemia it was 28.7%. Moreover, the growth is 53.5% with MALME-3M melanoma; 71.7% in the assay on MDA-MB-231 breast; 35% in the assay on RXF 393 renal; 59.9% with SF-268 CNS; 66.1% with SF-295 CNS; 33.4% in the assay with SF-539 CNS. The figures for the growth in the assay on UACC-257 melanoma and in the assay with M14 melanoma were 59.2% and 57.1%, respectively.
For the molecule `c1ccc(Cc2nn3cc(-c4ccccc4)nc3s2)cc1`, the growth was 97.8% in the assay with NCI-H23 lung; 117% in the assay on NCI-H226 lung; 98.4% with NCI-H322M lung; 104% in the assay with HOP-62 NSCLC; 102% in the assay on NCI-H460 lung; 109% with HOP-92 NSCLC. The growth in the assay on NCI-H522 lung was 80.1%; in the assay on A549/ATCC NSCLC, 91.3%; with 786-0 renal it was 86.3%; in the assay on COLO 205 colon, 118%; in the assay with DU-145 prostate it was 99%; in the assay with K-562 leukemia, 93.8%. Further, the growth is 111% in the assay on MALME-3M melanoma; 109% with MDA-MB-231 breast; 129% in the assay with RXF 393 renal; 98% with SF-268 CNS; 97.8% with SF-295 CNS; 106% in the assay with SF-539 CNS. The growth was 108% in the assay with UACC-257 melanoma and 90.3% with M14 melanoma.
Consider `NCCNc1nc2ccccc2c2c(=O)c3cc(F)ccc3sc12`, for which the growth in the assay on NCI-H23 lung was 84.9%; in the assay with NCI-H226 lung, 96%; with NCI-H322M lung, 72.6%; in the assay on HOP-62 NSCLC it was 76.5%; in the assay on NCI-H460 lung, 12.2%; with HOP-92 NSCLC, 59.1%. For the same molecule, the growth with NCI-H522 lung was 79.4%; in the assay on A549/ATCC NSCLC it was 66.1%; in the assay with 786-0 renal, 73.5%; in the assay on COLO 205 colon it was -1% (active); in the assay on DU-145 prostate, 65.9%; with K-562 leukemia it was 1.61% (active). The growth in the assay on MALME-3M melanoma was 96.2%; in the assay on MDA-MB-231 breast, 33.7%; with RXF 393 renal it was 77.8%; with SF-268 CNS, 66.9%; with SF-295 CNS it was 102%; in the assay on SF-539 CNS, 82.7%. The growth in the assay on UACC-257 melanoma was 103%; in the assay on M14 melanoma it was 77.4%.
In the case of `N/C(=N\c1nc2ccccc2s1)NC(=O)Nc1cccc2ccccc12`, the growth in the assay on NCI-H23 lung is 29.6%; in the assay with NCI-H226 lung it was 66.8%; in the assay with NCI-H322M lung it was 41.8%; in the assay on HOP-62 NSCLC, 34.5%; in the assay with NCI-H460 lung, 10.7%; with HOP-92 NSCLC, 48.4%. Moreover, the growth in the assay on NCI-H522 lung was 5.26% (active); with A549/ATCC NSCLC, 27.7%; in the assay with 786-0 renal it was 34.5%; in the assay on COLO 205 colon, 3.54% (active); in the assay on DU-145 prostate it was 23.2%; in the assay on K-562 leukemia, 9.12% (active). The growth with MALME-3M melanoma was 59.7%; with MDA-MB-231 breast, 52%; with RXF 393 renal, -2.29% (active); in the assay on SF-268 CNS, 56.4%; in the assay on SF-295 CNS, 33.3%; in the assay on SF-539 CNS, -21% (active). Also, the growth is 67.4% in the assay on UACC-257 melanoma and 5.44% (active) in the assay on M14 melanoma.
As for `CNC(C)[C@H]1CCC2C3CCC4C[C@@H](N(C)C(=O)c5ccccc5)CC[C@]4(C)C3CC[C@@]21C` (stereo not given in full), the growth with NCI-H23 lung was 40.9%; with NCI-H226 lung, 80.3%; in the assay on NCI-H322M lung, 12.6%; with HOP-62 NSCLC it was 38.4%; with NCI-H460 lung, -7.41% (active); in the assay on HOP-92 NSCLC, 19.2%. Further, the growth in the assay on NCI-H522 lung is 69.5%; in the assay with A549/ATCC NSCLC, 39.9%; in the assay with 786-0 renal, 40.1%; with COLO 205 colon, -79.3% (active); in the assay on DU-145 prostate, 61.4%; with K-562 leukemia, -2.77% (active). The growth was -42.1% (active) in the assay with MALME-3M melanoma; -1.29% (active) with MDA-MB-231 breast; -67% (active) with RXF 393 renal; -9.75% (active) with SF-268 CNS; 24.3% in the assay with SF-295 CNS; -61.2% (active) with SF-539 CNS. For the same molecule, the results for the growth in the assay with UACC-257 melanoma and in the assay on M14 melanoma were -12.6% (active) and -36.6% (active), respectively.
In the case of `O=C(Nc1ccc(-c2nc(-c3cccc(OCCN4CCOCC4)c3)c(-c3ccnc(Br)c3)[nH]2)cc1)c1ccccc1`, the growth with NCI-H23 lung was 13.3%; in the assay on NCI-H226 lung it was 52.8%; with NCI-H322M lung it was 47.4%; in the assay on HOP-62 NSCLC, -1.45% (active); in the assay with NCI-H460 lung it was 7.26% (active); in the assay with HOP-92 NSCLC, 23.2%. The growth with NCI-H522 lung is 40.7%; in the assay with A549/ATCC NSCLC, 21.9%; in the assay on 786-0 renal, -39.4% (active); with COLO 205 colon, -25.2% (active); with DU-145 prostate, 55.6%; in the assay with K-562 leukemia it was 0.946% (active). In addition, the growth with MALME-3M melanoma is -21% (active); in the assay on MDA-MB-231 breast, 29.2%; in the assay on RXF 393 renal, -49.9% (active); in the assay on SF-268 CNS, 38.9%; with SF-295 CNS, -70.9% (active); with SF-539 CNS, -39.8% (active). The growth in the assay on UACC-257 melanoma is -0.153% (active); in the assay on M14 melanoma, 6.5% (active).
